The campaign covered roughly 48,000 compounds. About 13,000 (27%) showed an effect of 50% or more. Some of the results follow.
test system: Wolbachia pipientis; assay: Anti-Wolbachia Cell-Based Screen; type: functional; parameters: scale not given: in the data most compounds retested in dose-response had high values; conditions: 5 µM

SMILES	Percent Effect [%]
CCOCc1nn(C)c2c1CN(Cc1cccs1)CC2.O=C(O)C(F)(F)F	87.87
CCCN(CC1CC1)C(=O)Cn1ccccc1=O	-7.373
CCC1=N[C@@]2(CC[C@@H]3CN(S(=O)(=O)CC(C)C)C[C@@H]32)C(=O)N1C	-2.639
CC(C)C(C)n1nccc1NC(=O)Cn1cnc2ccccc21 (stereo not drawn)	92.25
CCOCC1c2c(cnn2CC2CC2)CCN1C(=O)c1ccncn1.O=C(O)C(F)(F)F (stereo not drawn)	-2.874
O=C1CCC(=O)N1c1nn(Cc2c(F)cccc2Cl)cc1Cl	84.15
Cc1ccc(N2CCCC3(COCCN(c4nccs4)C3)C2)nn1.O=C(O)C(F)(F)F.O=C(O)C(F)(F)F (stereo not drawn)	-0.6863
Cn1nc(C2CCN(C(=O)c3cnccn3)C2)cc1CCO (stereo not drawn)	76.91
COC[C@@]12CCO[C@@H]1CCN(C(=O)COc1ccccc1OC)C2	3.153
C=C(C)COc1cccc(CN(C)C(C)c2nccs2)c1 (stereo not drawn)	12.61
COC(=O)c1cccc(C(=O)N(C)Cc2ccsc2)c1	77.93
Cn1cc(C(=O)NCc2cn3c(n2)CN(CC2CCOCC2)CC3)cn1.O=C(O)C(F)(F)F	-7.416
CCn1ccc2cc(NC(=O)CC3CCCO3)ccc21 (stereo not drawn)	3.531
COCCCN1CC2(CCN(C(=O)c3ncc(F)cc3F)CC2)CC1=O	74.04
COc1cccc(CN2CC(O)CN(C(=O)C3CCC3)CC2=O)c1OC (stereo not drawn)	107.9
CN(C1CCCCC1)S(=O)(=O)NC1CCCN(c2ncccn2)C1 (stereo not drawn)	-0.1008
CCO[C@@H]1CCN(C(=O)c2ccc[nH]2)[C@@H]1Cc1cccnc1.O=C(O)C(F)(F)F	0.6367
COc1ccc(CN2C[C@@H]3CN(S(=O)(=O)C4CC4)C[C@@H]3C2=O)cc1	-20.01
CN1C[C@@H]2CN(C(=O)NCc3cccc(F)c3)CCC[C@]2(C(=O)O)C1.O=C(O)C(F)(F)F	-0.5828
Cc1cc(C)n(C2CCN(S(=O)(=O)N3CCC(C)CC3)CC2)n1	84.26
CC(C(N)=O)N1CCc2onc(-c3cccc(F)c3)c2C1 (stereo not drawn)	31.58
CN(C)C(=O)C1(Oc2ccc(Cl)cc2)CCNCC1	-10.8
O=C(CCCc1nc2ccccc2[nH]1)N1CCCC1c1ccncc1 (stereo not drawn)	8.641
CNC(=O)[C@@H]1C[C@@H](N)CN1c1nnc(-c2ccccc2)s1	-7.13
O=C(c1cccnc1SCc1ccccc1)N1CCOCC1	174.3
Cc1cnc(CN2CCCC2c2noc(C)n2)cn1 (stereo not drawn)	-5.918
Cc1ccc(N2CCCC(NCc3ccc(C)s3)C2)nn1 (stereo not drawn)	102.5

SMILES	Percent Effect [%]
CC(C)(O)c1cn(C2CCN(C(=O)CCc3ccncc3)CC2)nn1	-4.68
CC1CN(C)CCN1C(=O)c1ccn(-c2cccc(Cl)c2)n1 (stereo not drawn)	-2.456
CCn1cc(CN2CCCN(C(=O)C3(C)CCOCC3)CC2)cn1	8.44
Clc1cccc(-c2nc(CNC3CCc4ncnn4C3)co2)c1 (stereo not drawn)	112.7
CSc1ncccc1C(=O)NCCC(O)c1cccs1 (stereo not drawn)	13.17
COc1ncc(C(=O)N2CCCC3(C=Cc4ccccc4O3)CC2)cn1 (stereo not drawn)	1.868
Cc1ccc(-n2cc(S(=O)(=O)Nc3cccc(C(=O)O)c3C)cn2)cc1	125.3
CC(NC(=O)Cn1ccc(=O)n(C)c1=O)c1cc(F)ccc1F (stereo not drawn)	123.1
O=C(O)c1cc(-n2cc3c(n2)CCC3)cc(S(=O)(=O)NC2CCCC2)c1	-14.64
CCCn1cc(-c2ccnc(NC3CCc4ccccc43)n2)c(C)n1 (stereo not drawn)	-0.7424
OCC1CCN(Cc2cc3c(cc2Br)OCCO3)CC1	-6.909
COCC(=O)N(C)Cc1nc(N2CCCC2)ncc1-c1ccncc1.Cl	87.58
COc1ccccc1N1CCC(N2CCOC(C(F)(F)F)C2)CC1 (stereo not drawn)	10.11
CN(c1ccncn1)C1CC2(CCN(C(=O)c3cncs3)C2)C1 (stereo not drawn)	101.7
COc1cccc(CN2CCC3(COCc4cnc(N(C)C)nc43)C2)c1.O=C(O)C(F)(F)F (stereo not drawn)	-4.622
O=C1CC(c2ccc(F)cc2)Cc2[nH]c(=O)c(C(=O)O)cc21 (stereo not drawn)	-7.153
Cc1nccc([C@@H]2C[C@H]3CN(S(=O)(=O)c4ccccc4)C[C@H]3O2)n1	93.7
Cc1cc(NC(=O)N(C)CCN2CCN(c3ccccc3)CC2)on1	-6.324
Cc1nnc(N2CCCC3(CN(Cc4ccc(C)s4)CCO3)C2)o1.O=C(O)C(F)(F)F.O=C(O)C(F)(F)F (stereo not drawn)	-0.4451
Cc1noc(C)c1CN1CCn2cc(CN3CCCCC3)nc2C1.O=C(O)C(F)(F)F	100
COCc1nc(CNC2CCCc3c2cnn3C(C)(C)C)cs1 (stereo not drawn)	-7.69
Cc1cnn(C2CN(CC(=O)NCC3(c4ccccc4)CC3)C2)c1	-47.8
CC(C)(C)OC(=O)N1CCCc2ccc(NCc3ncc[nH]3)cc21	1.363
CN(CC1(O)CCCN(c2ccccn2)C1)C(=O)Cc1ccsc1 (stereo not drawn)	-7.252
CC(C)OC(=O)N1CCC(Nc2ncc(Br)cn2)CC1	-1.588
Cc1ccc2cc(CN(C)Cc3ccccn3)c(=O)[nH]c2c1	3.618

— ChEMBL document CHEMBL3988442, “University of Dundee, Small-Polar-MMV Screening Library” (2021)
